VACV mCherry inh = inhibitors of vaccinia virus infection (mCherry reporter signal); Vaccinia virus mCherry reporter infection, fluorescence; Potency, µM (top dose mostly 36.5 µM), without a hit: top-dose activity change, negative = inhibition, hits mostly inhibitors; 0.63% of 310,000 active; calls by dose curve; tested in A549 cells; note: potency is the fitted concentration of half-maximal effect; nearly all actives have a fitted effect of over 35% in size
VACV Venus inh = vaccinia inhibition (Venus reporter); AID 720580; Vaccinia virus Venus reporter expression, fluorescence; Potency, µM (series often up to 36.5 µM), for the others: top-dose activity change, negative = inhibition, hits mostly inhibitors; 0.46% of 330,000 active; calls by dose curve; tested in A549 cells; note: potency is the fitted concentration of half-maximal effect; nearly all actives have a fitted effect of over 30% in size
LASV entry inh = inhibitors of Lassa virus binding or cell entry; Lassa virus pseudotype entry inhibition, cell reporter; 1.2% of 300,000 active; Potency, µM (top dose mostly 37.9 µM), for inactives: at the highest dose activity change, negative = inhibition, most hits filed as inhibitors; calls by dose curve; tested in HEK293 cells; note: potency is the fitted concentration of half-maximal effect; nearly all actives have a fitted effect of over 50% in size
Marburg entry inh = Marburg virus entry inhibition; Potency, µM (doses to about 37.8 µM), for inactives: at the top dose activity change, negative = inhibition, actives largely listed as inhibitors; Marburg virus pseudotyped entry inhibition, cell reporter; 1.8% of 300,000 active; calls by dose curve; tested in HEK293 cells; note: potency is the fitted concentration of half-maximal effect
HCMV antiviral = blocks human cytomegalovirus replication. activity change, negative = inhibition, % at 57.5 µM. 4.5% of 410,000 active. AID 1259415. HFF cells, HCMV-luciferase reporter, 72 h; active compounds read low; in the data active = activity change below about -60%; inconclusive = no clear call, values can overlap the other calls; inactive = above about -39%
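Cell-based, HFFs, 1000 cells/well, 16 h 37C; cpds in DMSO + HCMV-luc, MOI 1 PFU/cell; 72 h 37C; OneGlo luminescence after 5 min RT; norm. to buffer vs Salinomycin 10uM.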
HCV inh = inhibitors of hepatitis C virus infection. Potency, µM (titrated, usually from 41.8 µM), for the others: at the top dose activity change, negative = inhibition, actives largely listed as inhibitors. Huh7.5.1 HCVcc-Cre infection, luciferase reporter, 44 h. 3.4% of 340,000 active; active = well fitted inhibition curve with a large enough effect; inconclusive = small, poorly fitted or top-dose-only effect, or another doubt; inactive = no such curve, though single readings can be large or run the other way; note: potency is the fitted concentration of half-maximal effect
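Infectious HCVcc-Cre (~0.5 moi) was added to cells just after compound, with cells seeded 4 h earlier at 1,000 per well. Luciferase activity after 44 h culture reported infection; substrate was incubated 15 min at room temperature before reading.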
* hit, by the source's call; ! = a repeat was not active; [ ] = another dose, or the depositor's remark. Hits are enriched below; roughly 7.8% of the tested compounds scored in any of these assays. % is set by controls: 0 for no effect and ±100 for the full control effect.

What do the screens show for `O=C(c1cnn(-c2cccc(F)c2)c1-n1cccc1)N1CCN(c2ccccc2F)CC1`?
VACV mCherry inh: -9%; VACV Venus inh: -9%; LASV entry inh: -4%[46.1 µM]; HCMV antiviral: 0

What do the screens show for `CCOC(=O)[C@@]1([C@@H](NC(=O)OC)c2ccco2)CCCC1=O`?
Marburg entry inh: -9%[14.2 µM]

Results for COc1ccc(-c2csc(-c3ccc(O)cc3)n2)cc1 ?
VACV mCherry inh: 3.5µM*; VACV Venus inh: inconclusive; HCMV antiviral: -24; HCV inh: inconclusive

Results for Cc1ccc(OCC(=O)Nc2cccc(-c3nc4ccccc4o3)c2C)cc1C ?
VACV mCherry inh: -19%; VACV Venus inh: -10%; LASV entry inh: -11%[46.1 µM]; Marburg entry inh: 5%[46.1 µM]; HCMV antiviral: -60*

What do the screens show for `CCO[C@H]1OC(C(=O)N2CCN(C)CC2)=C[C@@H](C(C)(C)C)[C@@H]1CCCO`?
VACV mCherry inh: -9%; VACV Venus inh: -5%; HCMV antiviral: -7; HCV inh: inconclusive

How did Cc1cccc(N=Nc2c(N)n[nH]c2-c2ccc(Cl)cc2)c1 do in these assays?
LASV entry inh: -7%; Marburg entry inh: inconclusive; HCMV antiviral: inconclusive; HCV inh: inconclusive

What do the screens show for `CCOc1nc(-c2ccccc2)ccc1-c1noc(-c2ccco2)n1`?
VACV mCherry inh: -13%; VACV Venus inh: -9%; LASV entry inh: -9%; Marburg entry inh: inconclusive; HCMV antiviral: inconclusive; HCV inh: 10µM*

What do the screens show for `C[C@H](N=C(NC#N)Nc1ccncc1)C(C)(C)C`?
Marburg entry inh: 1%

What do the screens show for `COc1cccc(CN(C)CC(=O)Nc2cccc(C(F)(F)F)c2)c1OC`?
VACV mCherry inh: -2%; VACV Venus inh: -11%; LASV entry inh: -20%; Marburg entry inh: -12%[46.1 µM]; HCMV antiviral: -31; HCV inh: 10µM*

Results for COc1ccc(C(=O)Nc2cccc(OCc3cc(=O)n4c5c(sc4n3)CCCC5)c2)cc1 ?
VACV mCherry inh: 4%; VACV Venus inh: 3%; LASV entry inh: 15%[46.1 µM]; Marburg entry inh: 2%[46.1 µM]; HCMV antiviral: -2

How did NS(=O)(=O)c1ccc(CNC(=O)c2cc(-c3cccs3)nc3ccccc23)cc1 do in these assays?
VACV mCherry inh: -1%; VACV Venus inh: -2%; HCMV antiviral: -34; HCV inh: -10%

Results for CC(=O)N1CCOc2cc(S(=O)(=O)NCc3ccc(C)cc3)c(Cl)cc21 ?
VACV mCherry inh: -16%; VACV Venus inh: -8%; LASV entry inh: -23%[46.1 µM]; HCMV antiviral: -31

What do the screens show for `COc1ccccc1-c1noc2nc(OCc3ccc(F)cc3)ccc12`?
HCMV antiviral: 15

How did COc1ccc(OC)c(CCNC(=O)Cn2nc(C)n3c(cc4sccc43)c2=O)c1 do in these assays?
VACV mCherry inh: 5%; VACV Venus inh: -10%; Marburg entry inh: -2%[46.1 µM]; HCMV antiviral: 0

Results for COc1ccccc1NC(=O)c1ccc(CN(c2cc(Cl)ccc2C)S(=O)(=O)c2ccccc2)cc1 ?
VACV Venus inh: -3%; LASV entry inh: 5%; Marburg entry inh: inconclusive; HCMV antiviral: -20; HCV inh: 17%

What do the screens show for `Cc1[nH]n2c(=O)cc(-c3ccc([N+](=O)[O-])cc3)nc2c1-c1ccccc1`?
VACV mCherry inh: -16%; VACV Venus inh: -14%; LASV entry inh: inconclusive; Marburg entry inh: inconclusive; HCMV antiviral: 42; HCV inh: 10µM*

Results for S=C(NCc1ccco1)N1CCN(c2nc(-c3ccc(Cl)cc3)cs2)CC1 ?
VACV mCherry inh: -27%; VACV Venus inh: -24%; LASV entry inh: inconclusive; Marburg entry inh: inconclusive; HCMV antiviral: -74*; HCV inh: inconclusive

Results for C/C(=N\NC(=O)C1COc2ccccc2O1)c1cccs1 (stereo not drawn) ?
VACV mCherry inh: -14%; VACV Venus inh: -11%; LASV entry inh: 12%; Marburg entry inh: 5%; HCMV antiviral: -60*; HCV inh: -2%

Results for COc1cc(=O)n2c(c1C(=O)NCc1ccco1)CCN(C(=O)c1c(F)ccc(F)c1F)CC2 ?
VACV mCherry inh: inactive; VACV Venus inh: 0%

Results for CSc1ccc(C2NN=C(c3ccccc3)S2)cc1 (stereo not drawn) ?
VACV mCherry inh: inactive; VACV Venus inh: -8%; LASV entry inh: 6.3µM*; Marburg entry inh: 2.8µM*; HCMV antiviral: 19; HCV inh: -3%

What do the screens show for `Cn1c2ccccc2c2cc(C(=O)N3CCOc4ccc(C(C)(O)CCn5cccn5)cc4C3)ccc21` (stereo not drawn)?
VACV mCherry inh: -13%; VACV Venus inh: -13%

What do the screens show for `Cc1ccc(-n2c(O)c(/C=N/NC(=O)C3COc4ccccc4O3)c3ccccc3c2=O)cc1` (stereo not drawn)?
VACV mCherry inh: -25%; VACV Venus inh: -18%; LASV entry inh: -23%; Marburg entry inh: inconclusive; HCMV antiviral: -61*; HCV inh: 16%

How did CC(C)Cn1cc(C(=O)N2CCN(c3ccccn3)CC2)c2c3ccccc3n(C)c2c1=O do in these assays?
LASV entry inh: 6.5µM*; Marburg entry inh: 16µM*; HCMV antiviral: 10; HCV inh: inconclusive

Results for CCOC(=O)c1ccc(NC(=O)c2cccc(S(=O)(=O)N3CCOCC3)c2)cc1 ?
VACV Venus inh: inconclusive; LASV entry inh: inconclusive; Marburg entry inh: inconclusive; HCMV antiviral: -23; HCV inh: 3.5µM*

Results for Nc1c(C(=O)c2ccccc2)sc(Nc2ccc(Cl)c(Cl)c2)c1C(=O)Nc1ccccc1 ?
VACV mCherry inh: inconclusive; VACV Venus inh: inconclusive; LASV entry inh: inconclusive; HCMV antiviral: -107*

Results for Cc1ccc(NC(=O)COC(=O)C2=COCCO2)c([N+](=O)[O-])c1 ?
VACV mCherry inh: inactive; VACV Venus inh: -20%; LASV entry inh: 1%; Marburg entry inh: 23%[46.1 µM]; HCMV antiviral: -11; HCV inh: -5%

Results for Cc1cc(NCCCN2CCOCC2)n2c(nc3ccccc32)c1C#N ?
VACV mCherry inh: 15%; VACV Venus inh: -7%; LASV entry inh: 0%; Marburg entry inh: inconclusive; HCMV antiviral: -9; HCV inh: -18%

How did COc1ccc(C(=O)NCCn2cc(SCC(=O)NCCc3ccc(OC)c(OC)c3)c3ccccc32)cc1 do in these assays?
VACV mCherry inh: -12%; VACV Venus inh: -16%; LASV entry inh: -30%[46.1 µM]; Marburg entry inh: -8%[46.1 µM]; HCMV antiviral: -17

Screens: PubChem BioAssay, National Center for Advancing Translational Sciences (NCATS)
